Source: PubChem BioAssay (Tox21)
Several values for one entry are separate records, joined by “and”; a condition that tells them apart may be missing. Equal values may be shown once. Records with an inconclusive call do not appear. Entries that show only a call come without a potency. A structure can be active in one record and inactive in another. Activity calls are given as the source filed them. Unless noted, calls come from the whole dose curve.

Columns and labels:
[1] = Nuclear factor erythroid 2-related factor 2/antioxidant responsive element (Nrf2/ARE) small molecule agonists: qHTS cell viability counter screen in human keratinocytes (AID 1919968; active = well fitted curve in the direction sought with a large enough effect in the repeat runs; an effect the other way counts as inactive or inconclusive; note: nearly all actives have a fitted effect of over 55% in size; note: potency is the fitted concentration of half-maximal effect)
In short: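 Cytotoxicity was multiplexed with the Nrf2/ARE luciferase assay in the same wells. Stably transfected HaCaT keratinocytes were treated with test compounds for 23 h at 37 C. Cell viability was then measured by CellTiter-Fluor fluorescence.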

[2] = Nuclear factor erythroid 2-related factor 2/antioxidant responsive element (Nrf2/ARE) small molecule agonists: luciferase reporter gene qHTS assay in human keratinocytes (AID 1919969); note: nearly all actives have a fitted effect of over 35% in size; note: potency is the fitted concentration of half-maximal effect
[3] = biological target: KiSS-1 receptor (Homo sapiens) (UniProt Q969F8); experiment: Human kisspeptin (KISS1R) small molecule agonists, calcium flux assay in KISS1R-HEK293 cells (AID 1920064; active = well fitted curve in the direction sought with a large enough effect in the repeat runs; an effect the other way counts as inactive or inconclusive)
In short: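 Agonist activity is monitored as intracellular calcium rise in engineered HEK293 cells carrying human KISS1R. Cells are dye-loaded for 1 h at 37 C before compound addition, and fluorescence is recorded for 3 min.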

[4] = G protein-coupled receptor (GPCR) small molecule agonists, calcium flux assay: HEK293 wild type cell line counter screen (AID 1920065)
In short: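 Seed cells, incubate 18 h (37 C, 5% CO2); add calcium dye, 1 h at 37 C; pin-transfer compounds, ATP control or DMSO; read fluorescence 480/540 nm each second for 3 min.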

[5] = p53 small molecule agonists, cell-based qHTS assay with human liver microsomes (AID 1963577)
In short: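 p53RE-bla reporter cells were pre-incubated 5 h at 37 C, then treated with compounds plus human liver microsomes (0.5 mg/mL final) and NADPH (0.5 mg/mL final) for 16 h at 37 C. Beta-lactamase activity was read by LiveBLAzer fluorescence after 2 h at room temperature.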

[6] = p53 small molecule agonists, cell-based qHTS assay with rat liver microsomes (AID 1963578)
In short: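 p53RE-bla cells were exposed to compounds together with rat liver microsomes (0.5 mg/mL final) and NADPH (0.5 mg/mL final) for 16 h at 37 C, then read by LiveBLAzer beta-lactamase fluorescence after 2 h at room temperature.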

[7] = p53 small molecule agonists, cell-based qHTS assay with human liver microsomes: qHTS cell viability counter screen (AID 1963579); note: nearly all actives have a fitted effect of over 45% in size
In short: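 p53RE-bla cells (4,000/well) were pre-incubated 5 h at 37 C, then given compounds in DMSO plus human liver microsomes (0.5 mg/mL final) and NADPH (0.5 mg/mL final) for 16 h at 37 C. Viability was read by CellTiter-Glo luminescence.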

[8] = p53 small molecule agonists, cell-based qHTS assay with rat liver microsomes: qHTS cell viability counter screen (AID 1963580); note: nearly all actives have a fitted effect of over 45% in size; note: potency is the fitted concentration of half-maximal effect
In short: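 Counter screen for cytotoxicity under metabolic activation: rat liver microsomes and NADPH, 0.5 mg/mL final each, added with compounds to p53RE-bla HCT-116 cells; 16 h at 37 C, then ATP luminescence read.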

[9] = p53 small molecule agonists, cell-based qHTS assay: qHTS cell viability counter screen (AID 1963581); note: nearly all actives have a fitted effect of over 45% in size
In short: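 Viability was counter-screened in parallel with the p53 agonist reporter by measuring intracellular ATP luminescence in the same HCT-116 p53RE-bla wells after 16 h compound treatment at 37 C.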

[10] = p53 small molecule agonists, cell-based qHTS assay (AID 1963582; active = well fitted activation curve with a large enough effect in the signal ratio in the repeat runs, not every such curve was filed as active; the % refers to the signal ratio)
In short: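 Cells carrying a p53-responsive bla reporter are treated with test compounds for 16 h at 37 C; beta-lactamase activity is then detected with LiveBLAzer B/G FRET substrate after 2 h at room temperature.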

[11] = biological target: 5-hydroxytryptamine receptor 2A (Homo sapiens) (UniProt P28223); experiment: 5-hydroxytryptamine receptor 2A (HTR2A) small molecule antagonists, cell-based qHTS assay (AID 1963586); note: nearly all actives have a fitted effect of over 45% in size; note: potency is the fitted concentration of half-maximal effect
In short: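 CHO cells stably expressing human HTR2A were plated for 18 h at 37 C, then loaded with calcium dye for 1 h. Compounds were preincubated 5 min at room temperature before DOI (4 nM solution) was added. Kinetic fluorescence was read for 3 min.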

[12] = biological target: 5-hydroxytryptamine receptor 2A (Homo sapiens) (UniProt P28223); experiment: 5-hydroxytryptamine receptor 2A (HTR2A) small molecule agonists, cell-based qHTS assay (AID 1963587); note: nearly all actives have a fitted effect of over 30% in size; note: potency is the fitted concentration of half-maximal effect
In short: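 HTR2A-CHO cells, plated 18 h at 37 C/5% CO2, dye-loaded 1 h at 37 C; compounds in DMSO added by pin tool (agonist mode). Intracellular calcium flux read as kinetic fluorescence on FDSS over 2 min at 1 s intervals.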

[13] = biological target: Beta-2 adrenergic receptor (Homo sapiens) (UniProt P07550); experiment: Adrenergic beta2 receptor (ADRB2) small molecule antagonists, cell-based qHTS assay (AID 1963592); note: series mostly up to about 92 µM; nearly all actives have a fitted effect of over 50% in size
In short: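 Assay format: CHO-ADRB2 cells, 18-20hr seeding at 37C/5% CO2, then compound plus 1nM isoproterenol agonist mix for 0.5hr RT. Homogeneous time-resolved fluorescence cAMP detection after 1hr, expressed as 665/615 nm ratio.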

[14] = biological target: D(2) dopamine receptor (Homo sapiens) (UniProt P14416); experiment: Dopamine D2 receptor (DRD2) small molecule agonists, cell-based qHTS assay (AID 1963594); note: nearly all actives have a fitted effect of over 35% in size
In short: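 HEK293 cells stably expressing DRD2 were cultured 24 h at 37 C, then given Ro20-1724 (0.1 mM final) and compounds for 10 min at room temperature. NKH477 (200nM) was then added for 30 min. cAMP was read by HTRF.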

[15] = biological target: Muscarinic acetylcholine receptor M1 (Homo sapiens) (UniProt P11229); experiment: Cholinergic receptor muscarinic 1 (CHRM1) small molecule antagonists, cell-based qHTS assay (AID 1963588); note: nearly all actives have a fitted effect of over 40% in size; note: potency is the fitted concentration of half-maximal effect
In short: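 Compounds were tested at 15 concentrations in three independent runs. Dye-loaded CHRM1-CHO cells were exposed 5 min at room temperature before stimulation by acetylcholine added at 50nM. Intracellular calcium was read kinetically on FDSS for 3 min.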

[16] = biological target: Muscarinic acetylcholine receptor M1 (Homo sapiens) (UniProt P11229); experiment: Cholinergic receptor muscarinic 1 (CHRM1) small molecule agonists, cell-based qHTS assay (AID 1963589); note: nearly all actives have a fitted effect of over 35% in size
In short: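 Cells were plated and incubated 18 h at 37 C/5% CO2, loaded with calcium dye for 1 h at 37 C, then treated with compounds in DMSO. Fluorescence was recorded kinetically at 1 sec intervals.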

[17] = cAMP Responsive Elements (CRE) small molecule agonists, cell-based qHTS assay (AID 1963590)
In short: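 Cells carrying a CRE-driven beta-lactamase reporter (HEK 293T) are seeded, incubated overnight (18 h), and treated with test compounds for 3 h at 37 C; reporter activity is then detected with a FRET substrate after 2 h at room temperature.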

[18] = biological target: Beta-2 adrenergic receptor (Homo sapiens) (UniProt P07550); experiment: Adrenergic beta2 receptor (ADRB2) small molecule agonists, cell-based qHTS assay (AID 1963593); note: potency is the fitted concentration of half-maximal effect;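 for activation: CHO cells stably overexpressing human ADRB2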
In short: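 CHO cells stably over-expressing ADRB2 were plated overnight at 37C, then dosed with compounds plus a stimulation mix containing 100uM IBMX and 25uM Ro-20-1724 for 0.5hr at room temperature. cAMP was measured by HTRF competition, 1hr.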

[19] = biological target: D(2) dopamine receptor (Homo sapiens) (UniProt P14416); experiment: Dopamine D2 receptor (DRD2) small molecule antagonists, cell-based qHTS assay (AID 1963595; active = well fitted inhibition curve with a large enough effect in the signal ratio in the repeat runs, with a control signal flat; the % refers to the signal ratio)
In short: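 Antagonist mode in DRD2-HEK293 cells: after compound addition with 0.1 mM Ro20-1724, cells received quinpirole (12 nM) and NKH477 (200 nM) for 30 min at room temperature; HTRF cAMP read after 1 h detection.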

[20] = cAMP Responsive Elements (CRE) small molecule antagonists, cell-based qHTS assay (AID 1963591; active = well fitted inhibition curve with a large enough effect in the signal ratio in the repeat runs, not every such curve was filed as active; the % refers to the signal ratio)
In short: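 Cells (CRE-bla HEK 293T, DMEM with 10% dialyzed FBS and 25 mM HEPES) are seeded and incubated 18 h. Compounds are added with NKH477 agonist at 0.25 uM final for 3 h, then FRET substrate for 2 h.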

Sequence of 5-hydroxytryptamine receptor 2A (Homo sapiens) (P28223 whole entry, looked up): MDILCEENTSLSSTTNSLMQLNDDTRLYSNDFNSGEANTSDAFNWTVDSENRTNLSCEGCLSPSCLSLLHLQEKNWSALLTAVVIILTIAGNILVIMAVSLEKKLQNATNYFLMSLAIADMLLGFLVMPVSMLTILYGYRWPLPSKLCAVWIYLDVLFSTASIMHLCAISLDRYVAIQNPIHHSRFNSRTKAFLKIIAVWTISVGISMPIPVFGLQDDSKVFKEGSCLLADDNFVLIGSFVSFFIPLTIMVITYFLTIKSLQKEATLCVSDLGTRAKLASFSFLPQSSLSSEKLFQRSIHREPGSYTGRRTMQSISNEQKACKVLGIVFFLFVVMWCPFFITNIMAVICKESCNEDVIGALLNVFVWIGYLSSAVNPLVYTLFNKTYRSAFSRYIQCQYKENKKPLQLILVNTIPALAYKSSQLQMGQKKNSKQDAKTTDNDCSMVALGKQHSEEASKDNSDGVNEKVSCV
Sequence of D(2) dopamine receptor (Homo sapiens) (P14416 whole entry, looked up): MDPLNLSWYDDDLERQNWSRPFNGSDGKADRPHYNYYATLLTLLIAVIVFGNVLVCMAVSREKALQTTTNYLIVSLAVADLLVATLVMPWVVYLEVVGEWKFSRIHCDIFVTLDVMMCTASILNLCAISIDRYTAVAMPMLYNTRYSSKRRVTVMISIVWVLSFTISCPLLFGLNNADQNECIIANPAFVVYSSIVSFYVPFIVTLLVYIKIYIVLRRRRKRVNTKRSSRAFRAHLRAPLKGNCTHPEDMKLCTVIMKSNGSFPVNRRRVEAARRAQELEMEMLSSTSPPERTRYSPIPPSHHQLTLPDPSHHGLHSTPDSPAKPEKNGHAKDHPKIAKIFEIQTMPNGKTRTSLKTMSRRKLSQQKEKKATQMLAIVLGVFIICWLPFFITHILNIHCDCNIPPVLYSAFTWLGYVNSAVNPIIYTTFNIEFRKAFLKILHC
Sequence of Beta-2 adrenergic receptor (Homo sapiens) (P07550 whole entry, looked up): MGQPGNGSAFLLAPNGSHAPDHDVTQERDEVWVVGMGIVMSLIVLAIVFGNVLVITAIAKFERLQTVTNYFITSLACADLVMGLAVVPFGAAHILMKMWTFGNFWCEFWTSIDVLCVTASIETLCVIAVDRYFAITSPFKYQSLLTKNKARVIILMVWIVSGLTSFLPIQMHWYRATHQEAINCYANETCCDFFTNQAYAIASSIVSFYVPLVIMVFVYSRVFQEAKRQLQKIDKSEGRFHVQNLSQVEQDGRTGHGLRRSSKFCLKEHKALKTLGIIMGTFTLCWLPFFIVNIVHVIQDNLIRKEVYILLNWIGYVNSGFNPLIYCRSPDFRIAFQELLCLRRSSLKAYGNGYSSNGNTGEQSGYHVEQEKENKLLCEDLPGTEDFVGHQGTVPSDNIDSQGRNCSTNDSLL
Sequence of Muscarinic acetylcholine receptor M1 (Homo sapiens) (P11229 whole entry, looked up): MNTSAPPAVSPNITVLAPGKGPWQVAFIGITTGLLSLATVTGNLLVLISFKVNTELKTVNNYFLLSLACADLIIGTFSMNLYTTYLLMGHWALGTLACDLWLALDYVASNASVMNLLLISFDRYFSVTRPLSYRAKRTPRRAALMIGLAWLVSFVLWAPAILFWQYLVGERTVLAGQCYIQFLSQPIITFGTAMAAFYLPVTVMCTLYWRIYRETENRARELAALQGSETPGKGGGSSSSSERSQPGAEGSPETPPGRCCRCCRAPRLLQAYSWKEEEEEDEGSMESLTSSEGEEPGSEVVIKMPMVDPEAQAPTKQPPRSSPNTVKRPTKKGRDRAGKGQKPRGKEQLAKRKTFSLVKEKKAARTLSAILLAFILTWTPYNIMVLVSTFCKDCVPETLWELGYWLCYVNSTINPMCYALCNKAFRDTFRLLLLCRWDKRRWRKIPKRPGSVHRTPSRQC
Sequence of KiSS-1 receptor (Homo sapiens) (Q969F8 whole entry, looked up): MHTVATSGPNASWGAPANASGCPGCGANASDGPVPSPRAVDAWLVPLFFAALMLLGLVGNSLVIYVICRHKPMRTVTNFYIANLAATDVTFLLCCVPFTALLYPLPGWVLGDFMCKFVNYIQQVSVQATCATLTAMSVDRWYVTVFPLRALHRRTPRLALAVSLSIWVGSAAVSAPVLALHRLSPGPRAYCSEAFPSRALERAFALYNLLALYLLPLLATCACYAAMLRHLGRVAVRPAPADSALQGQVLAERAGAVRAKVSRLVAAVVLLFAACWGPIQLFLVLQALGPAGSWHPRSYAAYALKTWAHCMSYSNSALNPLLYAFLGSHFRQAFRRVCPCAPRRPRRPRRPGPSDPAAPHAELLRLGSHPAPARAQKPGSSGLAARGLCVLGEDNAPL

Compound | Potency [1] | Potency [2] | Potency [3] | Potency [4] | Potency [5] | Potency [6] | Potency [7] | Potency [8] | Potency [9] | Potency [10] | Potency [11] | Potency [12] | Potency [13] | Potency [14] | Potency [15] | Potency [16] | Potency [17] | Potency [18] | Potency [19] | Potency [20]
CC(C)(C)c1ccc(O)c(C(C)(C)C)c1 | 27.2 µM (active) and 43.3 µM (active) | 9.65 µM (active) and 61.1 µM (active) | inactive | inactive | inactive | inactive | inactive | 45.8 µM (active) | inactive | inactive | 23.7 µM (active) | 34.5 µM (active) and 27.5 µM (active) | inactive | inactive | – | – | – | – | – | –
Cc1ncc(CSSCc2cnc(C)c(O)c2CO)c(CO)c1O | inactive | inactive | inactive | inactive | inactive | inactive | inactive | inactive | inactive | inactive | inactive | – | inactive | – | inactive | inactive | inactive | inactive | inactive | –
CCCCCCCN | inactive | inactive | inactive | inactive | inactive | inactive | inactive | inactive | inactive | inactive | – | inactive | – | inactive | inactive | inactive | inactive | – | inactive | inactive
Nc1cccc2c1CN(C1CCC(=O)NC1=O)C2=O (stereo not drawn) | inactive | inactive | inactive | inactive | inactive | inactive | inactive | inactive | inactive | inactive | inactive | – | inactive | inactive | inactive | inactive | inactive | – | – | inactive
C[N+]1([O-])CCOCC1 | inactive | inactive | inactive | inactive | inactive | inactive | inactive | – | inactive | inactive | inactive | inactive | inactive | inactive | inactive | inactive | inactive | inactive | inactive | inactive
CCN1CCCC(OC(=O)C(c2ccccc2)c2ccccc2)C1 (stereo not drawn) | inactive | inactive | inactive | inactive | inactive | inactive | inactive | inactive | inactive | inactive | – | 75.6 nM (active) | inactive | – | 4.1 µM (active) | inactive | inactive | inactive | – | –
C1CCCC1 | inactive | inactive | inactive | inactive | inactive | inactive | inactive | inactive | inactive | inactive | inactive | inactive | inactive | inactive | inactive | inactive | – | – | inactive | inactive
COC(=O)C1=C(C)NC(C)=C(C(=O)OCC(C)C)C1c1ccccc1[N+](=O)[O-] (stereo not drawn) | inactive | 24.3 µM (active) and inactive | inactive | inactive | inactive | inactive | inactive | inactive | inactive | inactive | – | – | inactive | inactive | – | – | – | 11.9 µM (active) | – | inactive
O=C(O)c1cc(O)c(O)c(O)c1 | inactive | inactive | inactive | inactive | inactive | inactive | inactive | inactive | inactive | inactive | inactive | inactive | – | – | inactive | inactive | inactive | inactive | inactive | inactive
CC(=O)c1ccccc1O | inactive | inactive | inactive | inactive | inactive | inactive | inactive | inactive | – | inactive | inactive | inactive | inactive | inactive | inactive | inactive | inactive | – | inactive | inactive
CNCCCC12CCC(c3ccccc31)c1ccccc12 | 54.5 µM (active) | inactive | inactive | inactive | inactive | inactive | – | inactive | inactive | inactive | – | – | – | inactive | – | – | inactive | – | inactive | inactive
CC(C)CCCC(C)N (stereo not drawn) | inactive | inactive | inactive | inactive | inactive | – | – | inactive | inactive | inactive | inactive | inactive | inactive | – | inactive | inactive | – | – | – | inactive
CC(=O)[C@H]1CC[C@H]2[C@@H]3CCC4=CC(=O)CC[C@]4(C)[C@H]3CC[C@]12C | inactive | inactive | inactive | inactive | inactive | – | inactive | inactive | inactive | – | – | – | inactive | inactive | – | – | – | – | inactive | –
CNc1ccccc1 | inactive | inactive | inactive | inactive | inactive | – | inactive | inactive | inactive | inactive | inactive | inactive | inactive | inactive | inactive | inactive | – | inactive | inactive | inactive
CC(C)(C)S | inactive | inactive | inactive | inactive | – | inactive | inactive | inactive | inactive | inactive | inactive | – | inactive | inactive | – | inactive | inactive | – | inactive | inactive
CCCCC(CC)COC(=O)CCCCCCCC(=O)OCC(CC)CCCC (stereo not drawn) | 54.5 µM (active) and inactive | 15.4 µM (active) and inactive | inactive | inactive | inactive | – | inactive | inactive | inactive | inactive | inactive | 9.77 µM (active) and inactive | inactive | inactive | – | inactive | inactive | inactive | inactive | inactive
